Test results as given in PubChem BioAssay (NCI).
Several values for one entry are separate records, joined by “and”; a condition that tells them apart may be missing. Equal entries are not always repeated. This is part of a sample that, as a whole, favours compounds with a hit. Of some 79,000 tested, about 15% had one in any assay. A number with no mark means an inactive call. Activity calls are given as the source filed them. Cut-off read from the data, not from the text of the source: active = growth inhibition above about 70%; inactive = the rest.

Tests used:
[1] = NCI Yeast Anticancer Drug Screen. Data for the rad50 strain (AID 155);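 note: 0% = growth of vehicle-only cultures of the same strain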; conditions: S. cerevisiae rad50 strain growth inhibition, active compounds read high
In short: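 Vehicle-treated cultures provide the reference for the growth inhibition reported for compound-exposed, repair-deficient yeast.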

[2] = NCI Yeast Anticancer Drug Screen. Data for the mec2-1 strain (AID 157); conditions: S. cerevisiae mec2-1 strain, active compounds read high
In short: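 Strain: mec2-1 (DNA repair/cell cycle alteration). Compound exposure, then growth measured; inhibition expressed relative to vehicle.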

[3] = NCI Yeast Anticancer Drug Screen. Data for the sgs1 mgt1 strain (AID 161);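 note: 0% = growth of cultures given vehicle only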; conditions: S. cerevisiae sgs1 mgt1 strain, active compounds read high
In short: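 Read-out: growth inhibition vs vehicle controls. Cells: mutant yeast strain deficient in DNA damage repair.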

[4] = NCI Yeast Anticancer Drug Screen. Data for the cln2 rad14 strain (AID 165);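 note: 0% = growth equal to vehicle treated cultures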; conditions: S. cerevisiae cln2 rad14 strain, active compounds read high
In short: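 Compounds are applied to the cln2 rad14 yeast strain, and growth is then compared with that of vehicle-treated cultures to give inhibition.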

[5] = NCI Yeast Anticancer Drug Screen. Data for the bub3 strain (AID 167); conditions: S. cerevisiae bub3 mutant strain, active compounds read high
In short: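 Mutant yeast screening strain plus compound; vehicle-treated cultures serve as the 0% inhibition reference.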

[6] = NCI Yeast Anticancer Drug Screen. Data for the mlh1 rad18 strain (AID 175); conditions: S. cerevisiae mlh1 rad18 strain growth inhibition, active compounds read high
In short: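 Read-out is yeast growth inhibition, calculated against vehicle-only controls. The compound was applied to a strain engineered with DNA damage repair alterations.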

[7] = at 5.0 µM (retest, dose inferred, filed as 0.5)
[8] = at 50.0 µM (retest, dose inferred, filed as 5.0)

Structure (SMILES) | growth inhibition [1, 7] | growth inhibition [1, 8] | growth inhibition ([1]; at 50.0 µM) | growth inhibition [2, 7] | growth inhibition [2, 8] | growth inhibition ([2]; at 50.0 µM) | growth inhibition [3, 7] | growth inhibition [3, 8] | growth inhibition ([3]; at 50.0 µM) | growth inhibition [4, 7] | growth inhibition [4, 8] | growth inhibition ([4]; at 50.0 µM) | growth inhibition [5, 7] | growth inhibition [5, 8] | growth inhibition ([5]; at 50.0 µM) | growth inhibition [6, 7] | growth inhibition [6, 8] | growth inhibition ([6]; at 50.0 µM)
CC[C@@]1(O)C(=O)OCc2c1cc1n(c2=O)Cc2cc3cc4c(cc3nc2-1)OCO4 | 95% (active) | 92% (active) | 72.4% (active) | 97% (active) | 94% (active) | 81.3% (active) | 91% (active) | 85% (active) | 80.9% (active) | 48% | 47% | 71.7% (active) | 85% (active) | 83% (active) | 74.3% (active) | 91% (active) | 89% (active) | 34.4%
CCCCCCCCCCCC1CCCC(C)N1 (stereo not drawn) | 8% and 28% | 98% (active) and 92% (active) | 91.1% (active) and 91.6% (active) | 19% and 26% | 98% (active) and 88% (active) | 93.3% (active) | 17% and 32% | 98% (active) and 90% (active) | 93.3% (active) and 92.5% (active) | 10% and 49% | 94% (active) and 95% (active) | 90.5% (active) and 91% (active) | 24% and 32% | 97% (active) and 85% (active) | 91.8% (active) and 91.5% (active) | 13% and 36% | 98% (active) and 86% (active) | 92.1% (active) and 91.3% (active)
CCOC(=O)C(Cc1ccc(O)cc1)NCc1ccc(N(CCCl)CCCl)cc1 (stereo not drawn) | 83% (active) | 83% (active) | 37.8% | 36% | 94% (active) | 69.1% | 64% | 99% (active) | 72.2% (active) | 52% | 84% (active) | 56.7% | 65% | 94% (active) | 69.5% | 80% (active) | 76% (active) | 76.7% (active)
Ic1cccc2c1[se]c1ccccc12 | -8% | 22% | 25.2% | 8% | 20% | -4.05% | 0% | 40% | 6.7% | 5% | -28% | -27.8% | -3% | 27% | -11.3% | 9% | 75% (active) | 2.15%
CCOC(=O)C1CC12c1ccccc1-c1ccccc12 (stereo not drawn) | 2% | 23% | 73.5% (active) | -6% | 29% | 52.9% | -23% | 48% | 67.2% | -6% | -5% | 19.8% | 1% | 4% | 14.9% | -1% | 41% | 69.5%
O=c1oc2ccccc2c(O)c1C(c1ccco1)c1c(O)c2ccccc2oc1=O | 11% | 22% | 79% (active) | 13% | 24% | 79.2% (active) | -6% | 43% | 44.2% | 16% | 28% | 41.5% | 9% | 56% | 34.2% | 9% | 19% | 27.5%
O=C(CI)NCc1ccccc1 | 22% | 98% (active) | 97.8% (active) | 29% | 99% (active) | 99.2% (active) | 41% | 99% (active) | 99% (active) | 12% | 99% (active) | 97.8% (active) | 31% | 99% (active) | 99% (active) | 55% | 99% (active) | 99.2% (active)
CCC(C)(C)c1ccc(O)cc1 | -1% | 16% | -19.3% and 59.8% | -3% | 0% | -17.4% and 40.9% | -10% | 5% | -10.9% and 63% | 1% | -4% | -15.2% and -13.6% | 2% | 7% | -28.6% and 38.3% | -2% | 11% | -17.7% and 64.5%
C/C(=C\c1ccc2c(c1)OCO2)[N+](=O)[O-] | 93% (active) | 98% (active) | 98.2% (active) | 7% | 100% (active) | 73.5% (active) | 16% | 97% (active) | 83.4% (active) | -6% | 99% (active) | 40.1% | 10% | 96% (active) | 51% | 11% | 99% (active) | 70.8% (active)
Cc1oc2c([N+](=O)[O-])cccc2c1[N+](=O)[O-] | 98% (active) | 98% (active) | 99.5% (active) | 99% (active) | 99% (active) | 99.8% (active) | 99% (active) | 98% (active) | 99.6% (active) | 98% (active) | 98% (active) | 98.8% (active) | 99% (active) | 99% (active) | 52.2% | 98% (active) | 98% (active) | 99.7% (active)
Clc1c(CI)ccc(CI)c1Cl | 22% | 79% (active) | 98.7% (active) | 60% | 90% (active) | 97.2% (active) | 17% | 74% (active) | 98.7% (active) | 34% | 85% (active) | 54.3% | 62% | 89% (active) | 87.2% (active) | 82% (active) | 96% (active) | 97.5% (active)
CC(=O)Nc1cccc([As+](C)(c2cccc(NC(C)=O)c2)c2cccc(NC(C)=O)c2)c1 | -1% | 11% | 4.35% | 13% | 14% | -2% | -14% | 13% | -5.65% | 18% | 15% | -26% | 5% | 3% | 6.05% | 7% | 11% | 8.65%
O=C(O)C(O)(c1ccccc1)C1(O)CCCCC1 (stereo not drawn) | -147% | -173% | 1.7% | -47% | -54% | 7.95% | -53% | -64% | 17.2% | -54% | -61% | 3.15% | -64% | -83% | -3.65% | -114% | -127% | 50.3%
O=S(=O)([O-])[O-].[OH3+].[OH3+].[OH3+].[Ru+2].c1ccccc1 | -39% | -9% | 88.8% (active) | -1% | -2% | 92.2% (active) | -15% | 20% | 90.5% (active) | -9% | 15% | 89.6% (active) | -11% | 42% | 90.7% (active) | -38% | 30% | 87.5% (active)
CN(C)C(=S)[S][Sb]([c]1ccccc1)[c]1ccccc1 | 97% (active) | 99% (active) | 70.6% (active) | 99% (active) | 99% (active) | 83.5% (active) | 93% (active) | 99% (active) | 90.3% (active) | 89% (active) | 97% (active) | 57.1% | 98% (active) | 75% (active) | 98.3% (active) | 99% (active) | 99% (active) | 90.5% (active)
COc1cccc(C(Cc2ccc(N3C(N)=NC(N)=NC3(C)C)cc2)C(=O)Nc2ccc(S(=O)(=O)F)cc2)c1 (stereo not drawn) | 8% | 96% (active) | 99.5% (active) | -139% | 99% (active) | 99.6% (active) | 1% | 99% (active) | 99.8% (active) | -1% | 92% (active) | 96.7% (active) | 1% | 98% (active) | 95% (active) | 6% | 99% (active) | 99.4% (active)
